Source: PubChem BioAssay
Only some compounds are listed: those with a hit (about 21% of all), similar ones and a draw of the others.
Cycloheximide cs – counter-screen hit for Shiga toxin inhibitors, cycloheximide | max response, % | actives 12% (n = 300,000) | cell reporter, cycloheximide protein synthesis inhibition counterscreen; in the data active = max response mostly above about 13%, no sharp cut-off; inactive = mostly below about 14%; also: read at 38.3 µM for the half of the compounds with a filed dose; 0% is about no effect
Pf growth 96h – P. falciparum growth inhibition at 96 hours; P. falciparum luciferase reporter growth, 96 h; Potency, µM (highest dose often 28.7 µM), inactives show at the highest dose activity change, negative = inhibition, most hits filed as inhibitors; actives 6.9% (n = 320,000); AID 504834; also: potency is read from the fitted curve at half-maximal effect; % is scaled to controls: 0 for no effect and ±100 for the full control effect
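96 h incubation, 37 C, 5% CO2, of luciferase-reporter P. falciparum-infected RBCs (2% hematocrit, 0.05% parasitemia final) with test compounds; endpoint luminescence.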
SARS PLpro yeast-1 – inhibitors of SARS-CoV papain-like protease in yeast | S. cerevisiae expressing SARS-CoV PLpro, growth rescue | Potency, µM (series often up to 32.9 µM), inactives show top-dose activity, positive = growth rescue, actives largely listed as activators | actives 0.19% (n = 330,000) | AID 485353; calls by dose curve; also: potency is read from the fitted curve at half-maximal effect; 0% is about no effect; nearly all actives have a fitted effect of over 55% in size
Pf growth 48h – P. falciparum growth inhibition at 48 hours (one generation); P. falciparum luciferase growth in erythrocytes, 48 h; Potency, µM (series often up to 28.7 µM), for inactives: at the top dose activity change, negative = inhibition, hits mostly inhibitors; actives 5.9% (n = 310,000); AID 504832; also: potency is read from the fitted curve at half-maximal effect; % is scaled to controls: 0 for no effect and ±100 for the full control effect
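First compound was added to culture medium, then infected red cells at 0.1% parasitemia and 2% hematocrit (final). After incubation at 37 C under 5% CO2, luciferase detection reagent was dispensed and light output recorded.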
NS1 function inh – inhibitors of influenza NS1 protein function | Potency, µM (top dose mostly 46.1 µM), for inactives: top-dose activity, positive = more growth | actives 0.4% (n = 270,000); calls by dose curve; also: potency is read from the fitted curve at half-maximal effect; actives are rising curves; nearly all actives have a fitted effect of over 50% in size
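A cell-based growth assay was used: compounds that relieve NS1-induced slow growth of budding yeast raise OD600. Assay medium was yeast nitrogen base with ammonium sulphate and -URA supplement, pH 6.0, with 2% galactose.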
Shiga inhibitor – Shiga toxin inhibition | Vero cells, Shiga toxin protein synthesis inhibition reporter | inhibition, % at 38.7 µM | actives 9.2% (n = 290,000) | AID 2315; in the data active = inhibition mostly above about 28%, no sharp cut-off; inactive = mostly below about 43%; also: 0% is about no effect
SARS PLpro yeast-2 – Inhibits SARS-CoV PLP in yeast, hit validation; shares compounds with SARS PLpro yeast-1; yeast expressing SARS-CoV PLpro, growth phenotype rescue; calls only; actives 19% (n = 1,000); AID 652038; call rule not given here
* = called active by the depositor; i = inactive; u = inconclusive; x = no result given; + = active, no number; [ ] = remark or other dose. Unless noted, calls follow the shape of the dose curve; as a rule, active = well fitted inhibition curve with a large enough effect; inconclusive = small, poorly fitted or top-dose-only effect, or another doubt; inactive = no such curve, though single readings can be large or run the other way.

SMILES	Cycloheximide cs	Pf growth 96h	SARS PLpro yeast-1	Pf growth 48h	NS1 function inh	Shiga inhibitor	SARS PLpro yeast-2
Cc1cccc(C2NC(c3cccc(C)c3)C([N+](=O)[O-])C(C)(C)C2[N+](=O)[O-])c1 (stereo not drawn)	-3	u	u	u	18%	-3	i
Oc1ccc(/C=N/Nc2cc(N3CCCC3)nc(N3CCCC3)n2)cc1O	-2	u	u	u	u	-16	i
Cc1cc(Cl)ccc1NC(=S)Nc1ccccn1	33*	32%	5µM*	108%	-3%	23*	+
COc1cc(CNCC(C)C)c(Br)cc1OCC(=O)NCc1ccccc1	-3	u	u	-19%	-3%	-12	i
COc1ccc(CC(=O)Nc2ccc(S(=O)(=O)N3CCCC3)cc2)c(OC)c1	x	u	1%	u	x	x	x
Cc1ccc(NC(=O)CSc2nnc(C3CC3)n2CC2CCCO2)cc1C (stereo not drawn)	-2	2%	0%	6%	1%	8	x
COC(=O)c1sccc1NC(=O)CC1C(=O)NCCN1C(=O)c1c(F)cccc1Cl (stereo not drawn)	13	0%	1%	2%	0%	-4	x
CC(=O)NC(c1ccc(C)cc1)c1cc(Cl)c2cccnc2c1O (stereo not drawn)	-2	29%	u	u	-41%	-7	+
COc1cc(/C=N/NC(N)=S)ccc1OCc1ccc(C)cc1	30*	u	u	u	19%	66*	+
Cc1cc(C(=O)N2CCCC(CNS(=O)(=O)c3cccs3)C2)nn1C (stereo not drawn)	-2	-18%	-1%	1%	-3%	-7	x
OC[C@@H](O)C(O)[C@H](O)[C@H](O)CO (stereo partly drawn)	-8	x	x	x	x	-3	x
Cc1ccc(CNC(=O)c2cn(C3CCCCC3)c(=O)c3c2c2ccccc2n3C)o1	-2	52%	u	x	15%	-4	+
O=C(NCCc1ccc(Cl)cc1)/C(=C/c1cccnc1)NC(=O)c1ccccc1	-2	u	16µM*	-3%	5%	16	i
N#CC1=C(N)Oc2c(ccc3cccnc23)C1c1cccnc1 (stereo not drawn)	-1	x	u	u	-5%	3	i
CC1=C/C(=C\c2ccc(Br)o2)C(=O)O1	0	17%	3%	-3%	4%	-6	x
CN(C(=O)c1ccc(NC(=O)C2CCCN(C(=O)OC(C)(C)C)C2)cc1)C1CCCC1 (stereo not drawn)	x	x	u	x	x	x	i
Cc1cc(C)c(C#N)c(Nc2ccccc2)n1	5	u	10%	9%	6%	-4	x
CSc1ncccc1C(=O)OCc1ccc(C#N)cc1	-5	10%	0%	x	2%	-15	x
Cc1ccc(NC(=O)CSc2ncccc2C(=O)Oc2cccc([N+](=O)[O-])c2)cc1Cl	11	u	u	71%	-6%	75*	i
COc1ccc(/C=N/NC(=O)c2nc(-c3ccccc3)n(-c3ccccc3)n2)c(O)c1	-3	11%	2.8µM*	u	7%	-10	+
CCc1nnc(N/N=C/c2cc(C)c(C)cc2C)n1N	-2	u	-13%	-19%	-69%	10	x
COc1ccc(/C=C/C(=O)NCCN2CCOCC2)cc1OC	-6	-6%	0%	33%	x	2	x
O=C(N/N=C\c1cccc([N+](=O)[O-])c1O)C1COc2ccccc2O1 (stereo not drawn)	-4	-11%	13µM*	-6%	-38%	-7	i
O=S(=O)(c1ccc(Cl)cc1)N1CCN(c2nc(-c3ccc(Cl)cc3)nc3ccccc23)CC1	12	x	x	x	x	39	x
COc1ccc(NC(=O)c2cc(-c3cccc(OC)c3)on2)cc1	9	171%	-1%	14%	x	13	x
O=C(c1ccc(COc2ccccc2Cl)o1)N1CCOCC1	-3	-20%	0%	17%	-20%	11	x
CCOC(=O)C(CC)/C(C)=N\NC(=O)c1ccccc1O (stereo not drawn)	18*	31%	6.3µM*	-18%	-3%	33*	i
Cc1ccc(C)c(NC(=S)NNC(=O)c2cc3c(s2)CCC(C)C3)c1 (stereo not drawn)	-1	-16%	u	19%	8%	-8	x
